# Measured values published in PubChem BioAssay (NCATS).
# “And” between values parts separate entries of the source, which are not always exact repeats. Identical values can stand only once. Records with an inconclusive call do not appear. The source made the active and inactive calls. Unless noted, calls come from the whole dose curve; as a rule, active = well fitted curve in the direction sought with a large enough effect; inconclusive = small, poorly fitted or top-dose-only effect, or another doubt; inactive = no such curve, though single readings can be large; an effect the other way counts as inactive or inconclusive.
# Tests used:
# [1] = Cell Viability - BJ (AID 421; calls by dose curve;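 note: potency is the fitted concentration of half-maximal effect; cells exposed to compound for 40 hours at 37 °C before readout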); conditions: BJ fibroblast viability, qHTS
# Summary of the method: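 Normal human BJ foreskin fibroblasts, 1500/well in complete medium, treated 40 hr at 37 °C. Cellular ATP by CellTiter-Glo luminescence; normalized to DMSO and 100 uM tamoxifen, AC50 from Hill fit.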
# [2] = target: Cytochrome P450 3A4 (Homo sapiens) (UniProt P08684); experiment: qHTS Assay for Inhibitors and Substrates of Cytochrome P450 3A4 (AID 884); note: nearly all actives have a fitted effect of over 50% in size; note: potency is the fitted concentration of half-maximal effect
# Sequence of Cytochrome P450 3A4 (Homo sapiens) (P08684 whole entry, looked up): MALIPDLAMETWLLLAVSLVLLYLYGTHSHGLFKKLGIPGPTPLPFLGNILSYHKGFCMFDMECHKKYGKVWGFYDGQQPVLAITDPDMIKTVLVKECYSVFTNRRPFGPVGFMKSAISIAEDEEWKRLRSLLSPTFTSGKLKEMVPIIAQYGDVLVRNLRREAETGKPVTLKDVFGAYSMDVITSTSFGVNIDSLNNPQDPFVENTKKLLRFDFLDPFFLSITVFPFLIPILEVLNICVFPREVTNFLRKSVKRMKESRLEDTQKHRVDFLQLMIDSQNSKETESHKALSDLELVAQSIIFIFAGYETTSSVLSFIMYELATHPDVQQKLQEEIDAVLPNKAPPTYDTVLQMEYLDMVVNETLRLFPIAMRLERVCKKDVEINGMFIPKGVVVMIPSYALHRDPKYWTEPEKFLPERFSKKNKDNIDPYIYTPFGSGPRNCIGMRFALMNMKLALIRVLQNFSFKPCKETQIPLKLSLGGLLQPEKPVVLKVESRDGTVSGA
# Summary of the method: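 Luminescent readout of luciferin produced by CYP3A4 (20 nM) dealkylation of Luciferin-PPXE, 25 uM (its KM). NADPH-driven reaction ran 60 min at RT after 10 min compound preincubation; data scaled to 57 uM ketoconazole as 100% inhibition.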
# [3] = qHTS Assay for Identification of Small Molecule Inducers of Hypoxia Response (AID 2120; active = well fitted curve in the direction sought with a large enough effect in the signal ratio, with a control signal flat, not every such curve was filed as active; the % refers to the signal ratio; note: 0% is about no effect)
# Summary of the method: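 Cell-based qHTS for reporter induction: hypoxia response element controlled beta-lactamase in ME-180 cells. Compounds incubated 17 h at 37 degrees C; activity from blue/green (460/530 nm) ratio, inducers ranked by AC50.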
# [4] = qHTS assay for small molecule antagonists of retinoid X receptor alpha signaling (AID 588546); conditions: HEK293T RXRa-UAS-bla, beta-lactamase ratio, antagonist mode; measured here: W530 green channel, cytotoxicity proxy;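 note: cells stimulated with 9-cis-retinoic acid as agonist; % is set by controls: 0 for no effect and ±100 for the full control effect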
# Summary of the method: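 Beta-lactamase reporter inhibition, read as CCF4 fluorescence ratio (ex 405, em 460/530 nm) after 2 h at RT. HEK293T UAS-bla cells, 2500/well, were stimulated with 9-cis-RA at 500 or 100 nM final alongside test compound for 18 h at 37 C.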
# [5] = qHTS assay for environmental chemicals that activate the Aryl hydrocarbon Receptor (AhR) signaling pathway (AID 651777); conditions: 1A2-DRE human hepatoma cells, luciferase, 24 h; activation: stronger effect = higher value; note: nearly all actives have a fitted effect of over 15% in size; note: potency is the fitted concentration of half-maximal effect; for activation: % of control where 0% means no effect
# Summary of the method: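 Quantitative HTS in stably transfected human liver-derived cells whose luciferase gene sits downstream of the CYP1A2 promoter and dioxin response element. After 24 hr exposure at 37 C, One-Glo luminescence was measured.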
# [6] = target: Peroxisome proliferator-activated receptor alpha (Homo sapiens) (UniProt Q07869); experiment: qHTS assay for small molecule agonists of the peroxisome proliferator-activated receptor alpha (PPARalpha) signaling pathway (AID 651778); conditions: PathHunter PPARalpha complementation, chemiluminescence, 6 h; max response: stronger effect = higher value; note: potency is the fitted concentration of half-maximal effect; for max response: % of control where 0% means no effect
# Sequence of Peroxisome proliferator-activated receptor alpha (Homo sapiens) (Q07869 whole entry, looked up, the tested form may be a part): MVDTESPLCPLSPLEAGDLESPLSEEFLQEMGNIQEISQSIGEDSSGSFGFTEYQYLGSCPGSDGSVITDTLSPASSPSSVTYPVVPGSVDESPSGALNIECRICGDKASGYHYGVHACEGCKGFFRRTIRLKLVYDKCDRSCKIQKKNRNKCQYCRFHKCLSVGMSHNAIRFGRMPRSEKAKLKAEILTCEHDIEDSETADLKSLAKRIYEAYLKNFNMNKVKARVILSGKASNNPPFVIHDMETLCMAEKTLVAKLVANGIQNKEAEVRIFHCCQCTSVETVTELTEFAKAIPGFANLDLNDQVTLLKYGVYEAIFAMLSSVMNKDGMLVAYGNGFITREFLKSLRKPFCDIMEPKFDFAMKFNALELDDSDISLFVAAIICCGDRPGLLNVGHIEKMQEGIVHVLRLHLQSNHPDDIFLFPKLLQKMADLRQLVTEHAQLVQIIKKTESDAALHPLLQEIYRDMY
# Summary of the method: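 Enzyme-fragment complementation assay in which ligand-bound PPARalpha translocates and forms an active enzyme that generates chemiluminescence. Cells were plated overnight, exposed to compound for 6 hr at 37 C, and then given detection reagent for 60 min at room temperature.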
# [7] = qHTS assay for small molecule agonists of the antioxidant response element (ARE) signaling pathway measured by Nrf2-dependant transcriptional activity - cell viability counter screen (AID 720653; active = well fitted curve in the direction sought with a large enough effect in the repeat runs; an effect the other way counts as inactive or inconclusive; note: % is set by controls: 0 for no effect and ±100 for the full control effect); conditions: ARE-bla HepG2 viability, CellTiter-Glo ATP luminescence, 16 h; max response: stronger effect = lower value
# Summary of the method: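 ARE-bla HepG2 cells treated with compounds for 16 h at 37C; this counter screen measures viability as intracellular ATP by CellTiter-Glo luminescence after 30 min at room temperature.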
# [8] = qHTS assay for cell viability of HEK293 cells (AID 743288); conditions: ATP luminescence (CellTiter-Glo), 18 h; max response: stronger effect = lower value; note: % is set by controls: 0 for no effect and ±100 for the full control effect; nearly all actives have a fitted effect of over 50% in size
# Summary of the method: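 Quantitative high-throughput screen: compounds were pinned onto parental HEK293 cells (2,000 per well) after a minimum 5 h settling at 37 C, incubated 18 h at 37 C, and intracellular ATP measured by luciferase luminescence.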
# [9] = qHTS assay for cell viability of the p53RE-bla HCT-116 cell line (AID 743292); note: % is set by controls: 0 for no effect and ±100 for the full control effect; nearly all actives have a fitted effect of over 55% in size
# Summary of the method: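 Viability of compound-treated p53RE-bla HCT-116 cells is taken from ATP-dependent luciferase luminescence. Treatment lasts 16 h at 37 C after a 5 h settling period; detection follows 30 min at room temperature.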
# [10] = target: Cytochrome P450 3A4 (Homo sapiens) (UniProt P08684); experiment: qHTS Assay for Activators of Cytochrome P450 3A4 (AID 885); note: nearly all actives have a fitted effect of over 65% in size
# Summary of the method: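 Human CYP3A4 dealkylates Luciferin-PPXE to luciferin, which luciferase detection converts to light. Substrate was at its KM (25uM), buffer 200mM KPO4, reaction 60 min at RT.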
# [11] = target: Glutathione peroxidase 1 (Homo sapiens) (UniProt P07203); experiment: Primary qHTS Assay for Inhibitors of Recombinant Selenoprotein Glutathione Peroxidase 1 (GPX1) (AID 1845191); note: nearly all actives have a fitted effect of over 65% in size; note: potency is the fitted concentration of half-maximal effect
# Sequence of Glutathione peroxidase 1 (Homo sapiens) (P07203 whole entry, looked up): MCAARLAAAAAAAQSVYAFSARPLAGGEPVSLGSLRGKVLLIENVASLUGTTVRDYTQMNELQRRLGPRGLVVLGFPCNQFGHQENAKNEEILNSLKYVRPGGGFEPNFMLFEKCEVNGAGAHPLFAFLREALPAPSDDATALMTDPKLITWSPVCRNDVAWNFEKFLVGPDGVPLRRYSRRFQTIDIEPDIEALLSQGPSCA
# Summary of the method: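 GR-coupled readout: NADPH consumption tracked by fluorescence, ex 340/em 450 nm, at t=0 and after 15 min at RT. Final mix 10 nM GPX1, 1 mM GSH, 0.5 mM CHP, 0.5 mM NADPH, 100 nM GR, 0.01% BSA, following 30 min enzyme–compound preincubation.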
# [12] = target: Lysosomal acid glucosylceramidase (Homo sapiens) (UniProt P04062); experiment: Glucocerebrosidase-p2 (AID 348; in the data active = potency below about 10 µM; note: potency is the fitted concentration of half-maximal effect); conditions: purified GBA, blue fluorogenic substrate, 40 min
# Sequence of Lysosomal acid glucosylceramidase (Homo sapiens) (P04062 whole entry, looked up): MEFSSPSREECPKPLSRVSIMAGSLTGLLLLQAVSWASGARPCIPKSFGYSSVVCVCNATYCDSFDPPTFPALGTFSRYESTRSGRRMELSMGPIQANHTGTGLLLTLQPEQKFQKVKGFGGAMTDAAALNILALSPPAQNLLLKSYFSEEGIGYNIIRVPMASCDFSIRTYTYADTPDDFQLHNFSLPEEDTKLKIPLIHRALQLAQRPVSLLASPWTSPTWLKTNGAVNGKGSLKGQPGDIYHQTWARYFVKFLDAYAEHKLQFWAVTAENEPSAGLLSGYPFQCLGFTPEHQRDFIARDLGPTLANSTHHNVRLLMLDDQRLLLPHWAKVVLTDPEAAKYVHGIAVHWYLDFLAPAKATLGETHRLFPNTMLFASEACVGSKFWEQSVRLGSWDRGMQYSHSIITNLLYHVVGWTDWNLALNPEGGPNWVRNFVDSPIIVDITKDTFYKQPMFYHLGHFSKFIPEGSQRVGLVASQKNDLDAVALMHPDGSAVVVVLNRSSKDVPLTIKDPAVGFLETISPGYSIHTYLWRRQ
# Summary of the method: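 Normal human glucocerebrosidase (0.2 nM) with blue fluorogenic substrate (80 uM final) in citrate/phosphate pH 5.9 with 10mM sodium taurocholate, 0.01% tween-20; 40 min RT, NaOH/glycine stop; fluorescence Ex 365/Em 440; AC50 from a titration from 0.6 nM upwards.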
# [13] = AP1 Signaling Pathway (AID 357; active = well fitted curve in either direction with a large enough effect, not every such curve was filed as active;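 note: ME-180 reporter cells stimulated with EGF at its EC50 level; % is set by controls: 0 for no effect and ±100 for the full control effect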); conditions: ME-180 (cervical carcinoma) AP-1-bla reporter, EGF-induced, beta-lactamase ratio, 5 h; at 7.69 µM (top of the series) unless noted
# Summary of the method: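 Beta-lactamase reporter under AP-1 response element, ME-180 background. Stimulus: EC50 EGF. Compound exposure 5 h, 37 °C. Detection: CCF4, 2.5 h RT, 460/530 nm. Values: AC50 from titration.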
# [14] = target: Cytochrome P450 1A2 (Homo sapiens) (UniProt P05177); experiment: p450-cyp1a2 (AID 410; calls by dose curve; note: potency is the fitted concentration of half-maximal effect)
# Sequence of Cytochrome P450 1A2 (Homo sapiens) (P05177 whole entry, looked up): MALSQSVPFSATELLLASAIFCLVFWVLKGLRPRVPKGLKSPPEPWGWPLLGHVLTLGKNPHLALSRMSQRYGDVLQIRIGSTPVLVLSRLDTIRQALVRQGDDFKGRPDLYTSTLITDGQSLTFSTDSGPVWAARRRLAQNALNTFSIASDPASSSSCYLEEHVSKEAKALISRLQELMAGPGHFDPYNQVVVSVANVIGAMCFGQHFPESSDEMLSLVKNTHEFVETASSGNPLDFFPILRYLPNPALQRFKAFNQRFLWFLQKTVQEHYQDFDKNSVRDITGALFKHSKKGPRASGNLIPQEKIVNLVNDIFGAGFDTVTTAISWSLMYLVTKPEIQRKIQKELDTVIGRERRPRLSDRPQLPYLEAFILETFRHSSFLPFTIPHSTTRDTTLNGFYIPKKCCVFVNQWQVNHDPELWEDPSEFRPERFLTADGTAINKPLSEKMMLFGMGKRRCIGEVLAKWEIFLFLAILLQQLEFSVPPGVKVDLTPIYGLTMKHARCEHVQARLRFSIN
# Summary of the method: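 O-Demethylation of luciferin 6' methyl ether by human CYP1A2 is monitored as luciferase luminescence. Substrate sits at Km (100uM); enzyme is 20nM. Values are scaled to 57 uM furafylline as maximal inhibition.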
# [15] = target: Dual specificity protein kinase CLK4 (Homo sapiens) (UniProt Q9HAZ1); experiment: qHTS Assay for Inhibitors of CDC-like Kinase 4 (ADP-FP Assay) (AID 1795);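 note: recombinant human CLK4 phosphorylating RS repeat peptide at 1 µM ATP; % is set by controls: 0 for no effect and ±100 for the full control effect; nearly all actives have a fitted effect of over 60% in size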
# Sequence of Dual specificity protein kinase CLK4 (Homo sapiens) (Q9HAZ1 whole entry, looked up): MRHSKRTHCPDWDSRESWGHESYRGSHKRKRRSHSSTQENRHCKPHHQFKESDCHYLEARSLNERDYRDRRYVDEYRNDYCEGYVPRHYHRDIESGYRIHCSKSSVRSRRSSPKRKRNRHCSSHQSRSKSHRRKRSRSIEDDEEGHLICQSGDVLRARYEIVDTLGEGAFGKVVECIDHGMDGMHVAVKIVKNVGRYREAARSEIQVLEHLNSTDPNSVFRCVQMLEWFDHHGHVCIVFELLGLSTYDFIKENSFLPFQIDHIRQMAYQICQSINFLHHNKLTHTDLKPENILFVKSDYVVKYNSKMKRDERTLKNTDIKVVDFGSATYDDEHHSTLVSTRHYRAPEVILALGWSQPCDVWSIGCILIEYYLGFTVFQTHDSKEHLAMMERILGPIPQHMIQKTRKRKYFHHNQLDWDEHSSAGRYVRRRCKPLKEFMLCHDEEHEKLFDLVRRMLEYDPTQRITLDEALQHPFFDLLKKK
# Summary of the method: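 Inhibition of ADP formation by 6.25 nM Clk4 is measured using 1 uM ATP and 100 uM RS repeat peptide over one hour. Produced ADP displaces a fluorescent tracer from antibody, lowering polarization.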
# [16] = target: Glucocorticoid receptor (Homo sapiens) (UniProt P04150); experiment: GR-EFC Redistribution (AID 451; calls by dose curve; note: potency is the fitted concentration of half-maximal effect); conditions: CHO-K1 GR-EFC translocation, beta-gal luminescence, 2 h
# Sequence of Glucocorticoid receptor (Homo sapiens) (P04150 whole entry, looked up, the tested form may be a part): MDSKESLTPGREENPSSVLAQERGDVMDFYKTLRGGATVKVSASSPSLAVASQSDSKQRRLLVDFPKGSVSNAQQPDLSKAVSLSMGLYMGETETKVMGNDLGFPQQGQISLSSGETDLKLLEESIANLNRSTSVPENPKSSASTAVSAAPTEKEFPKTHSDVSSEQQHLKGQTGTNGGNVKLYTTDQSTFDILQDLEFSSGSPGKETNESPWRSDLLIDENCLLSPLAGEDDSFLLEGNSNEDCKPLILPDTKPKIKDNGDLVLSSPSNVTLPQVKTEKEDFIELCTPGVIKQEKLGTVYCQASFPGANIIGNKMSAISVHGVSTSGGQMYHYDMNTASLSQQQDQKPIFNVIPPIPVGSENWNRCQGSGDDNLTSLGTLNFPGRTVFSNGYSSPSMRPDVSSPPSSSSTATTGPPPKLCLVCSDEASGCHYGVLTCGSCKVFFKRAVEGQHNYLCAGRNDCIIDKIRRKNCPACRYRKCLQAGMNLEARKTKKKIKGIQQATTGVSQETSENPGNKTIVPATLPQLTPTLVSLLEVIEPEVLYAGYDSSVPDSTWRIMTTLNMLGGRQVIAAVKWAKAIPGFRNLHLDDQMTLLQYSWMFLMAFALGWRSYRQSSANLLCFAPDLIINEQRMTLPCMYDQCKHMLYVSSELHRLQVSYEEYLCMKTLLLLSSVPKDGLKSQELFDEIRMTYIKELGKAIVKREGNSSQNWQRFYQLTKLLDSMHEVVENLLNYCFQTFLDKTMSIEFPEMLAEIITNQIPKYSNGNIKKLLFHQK
# Summary of the method: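 CHO-K1 cells expressing nuclear EA and GR-ED fragments of b-gal; compounds titrated up to 46 uM final, 2 h at 37 C. GR nuclear translocation read as complemented b-gal luminescence after 1 h RT detection.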
# [17] = Stat Signaling Pathway (AID 446; active = well fitted curve in either direction with a large enough effect, not every such curve was filed as active;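 note: ME-180 cervical cancer cells given 40 pM IL-6 alongside compound; SIE-controlled beta-lactamase reporter measured as 460/530 nm FRET emission ratio; % is set by controls: 0 for no effect and ±100 for the full control effect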)
# Summary of the method: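 Normalization used AC90 stimulation (300 pM IL-6) and AC90 inhibition (125 nM pan-JAK inhibitor at 40 pM IL-6). The underlying signal is SIE-driven beta-lactamase in ME-180 cells after 5 h IL-6 exposure with compound.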
# [18] = target: 3',5'-cyclic-AMP phosphodiesterase 4B (Homo sapiens) (UniProt Q07343); experiment: qHTS Assay for Inhibitors of PDE-IV (AID 607; active = well fitted activation curve with a large enough effect in the main read-out, with a control signal flat, not every such curve was filed as active; note: % of control where 0% means no effect)
# Sequence of 3',5'-cyclic-AMP phosphodiesterase 4B (Homo sapiens) (Q07343 whole entry, looked up): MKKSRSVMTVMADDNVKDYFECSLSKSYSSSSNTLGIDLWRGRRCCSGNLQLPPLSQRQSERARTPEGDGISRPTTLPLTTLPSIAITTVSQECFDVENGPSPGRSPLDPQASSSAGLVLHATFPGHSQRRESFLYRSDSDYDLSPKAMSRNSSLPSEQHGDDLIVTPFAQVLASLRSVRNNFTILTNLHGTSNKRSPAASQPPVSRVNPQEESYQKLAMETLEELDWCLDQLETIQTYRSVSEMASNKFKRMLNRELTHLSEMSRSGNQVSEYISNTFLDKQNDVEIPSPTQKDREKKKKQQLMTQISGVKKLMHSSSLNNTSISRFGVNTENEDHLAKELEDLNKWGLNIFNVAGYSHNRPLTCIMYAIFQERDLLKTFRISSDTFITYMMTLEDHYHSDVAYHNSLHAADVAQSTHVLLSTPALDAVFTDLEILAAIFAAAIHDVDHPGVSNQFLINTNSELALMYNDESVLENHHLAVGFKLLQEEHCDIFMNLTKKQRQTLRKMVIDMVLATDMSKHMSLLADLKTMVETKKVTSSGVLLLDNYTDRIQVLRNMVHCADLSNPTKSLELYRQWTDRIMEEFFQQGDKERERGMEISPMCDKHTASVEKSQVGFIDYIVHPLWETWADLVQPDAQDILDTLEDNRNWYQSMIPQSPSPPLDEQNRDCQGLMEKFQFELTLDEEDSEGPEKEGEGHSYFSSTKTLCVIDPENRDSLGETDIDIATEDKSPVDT
# Summary of the method: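 HEK293 ACTOne cells with CNG channel (1000/well), endogenous PDE4; membrane potential dye, compounds up to 22.9 uM final. Fluorescence Ex 535/Em 590; RO 20-1724 (100 uM final) as reference.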
# [19] = target: Cytochrome P450 2C19 (Homo sapiens) (UniProt P33261); experiment: qHTS Assay for Inhibitors and Substrates of Cytochrome P450 2C19 (AID 899); note: nearly all actives have a fitted effect of over 60% in size; note: potency is the fitted concentration of half-maximal effect
# Sequence of Cytochrome P450 2C19 (Homo sapiens) (P33261 whole entry, looked up): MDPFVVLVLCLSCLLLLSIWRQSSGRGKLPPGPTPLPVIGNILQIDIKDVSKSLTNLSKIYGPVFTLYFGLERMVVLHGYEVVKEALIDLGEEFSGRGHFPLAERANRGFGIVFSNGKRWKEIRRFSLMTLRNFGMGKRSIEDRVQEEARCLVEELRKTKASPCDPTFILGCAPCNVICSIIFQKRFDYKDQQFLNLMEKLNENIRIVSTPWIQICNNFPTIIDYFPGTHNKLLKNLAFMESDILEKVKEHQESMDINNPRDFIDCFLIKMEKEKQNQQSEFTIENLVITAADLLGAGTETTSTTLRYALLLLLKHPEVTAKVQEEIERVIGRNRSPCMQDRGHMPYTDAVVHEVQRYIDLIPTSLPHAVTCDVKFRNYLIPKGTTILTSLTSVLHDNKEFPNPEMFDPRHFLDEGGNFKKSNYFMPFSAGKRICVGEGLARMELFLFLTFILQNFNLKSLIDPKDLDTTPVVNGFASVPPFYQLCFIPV
# Summary of the method: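 5 nM human CYP2C19 with 10uM Luciferin-H EGE (at KM) in 50mM KPO4, compound preincubated 10 min at 37C, then NADPH regeneration for 60 min at 37C. Luciferin read by luminescence after detection reagent; normalized to 57uM ketoconazole as full inhibition.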
structure (smiles),measurement,setting,value
CCCCCCCCCCCCCC(=O)O,Potency,[1],> 92 µM (inactive)
same,Potency,[2],inactive
same,outcome,[3],inactive
same,max response,[4],9.83% and 0.375%
same,activation,[5],-0.758% (inactive) and 0.233% (inactive)
same,Potency,[6],22.4 µM (active)
same,max response,[7],1.31% (inactive) and -9.4% (inactive)
same,max response,[8],2.25% (inactive) and -11.5% (inactive)
same,Potency,[9],inactive
COc1cc(/C=C/c2ccccc2)oc(=O)c1,Potency,[1],> 92 µM (inactive)
same,Potency,[2],15.8 µM (active)
same,outcome,[10],inactive
same,outcome,[3],inactive
same,max response,[4],21.7%
same,Potency,[5],7.08 µM (active)
same,max response,[6],-1.59% (inactive)
same,max response,[7],-6.81% (inactive)
same,max response,[8],-23% (inactive)
same,Potency,[9],inactive
C=C(C)C1CC=C(C)C(O)C1 (configuration not stated),Potency,[1],> 92 µM (inactive)
same,Potency,[2],inactive
same,outcome,[3],inactive
same,max response,[4],-6.28%
same,activation,[5],-0.5% (inactive)
same,max response,[6],-4.25% (inactive)
same,max response,[7],-2.07% (inactive)
same,max response,[8],0.258% (inactive)
same,Potency,[9],inactive
C=CC(=C)CCC=C(C)C,Potency,[1],> 92 µM (inactive)
same,Potency,[2],inactive
same,outcome,[3],inactive
same,max response,[4],4.75%
same,activation,[5],0.322% (inactive)
same,max response,[6],-1.83% (inactive)
same,max response,[7],6.84% (inactive)
same,max response,[8],1.18% (inactive)
same,Potency,[9],inactive
CC1=C2[C@H](/C=C(\C)C(=O)O)CC[C@@H](C)[C@H]2CC1,Potency,[1],> 92 µM (inactive)
same,Potency,[2],inactive
same,outcome,[3],inactive
same,max response,[4],26.2%
same,activation,[5],0.0877% (inactive)
same,max response,[6],14.9% (inactive)
same,max response,[7],-0.329% (inactive)
same,max response,[8],5.67% (inactive)
same,Potency,[9],inactive
COc1ccc(/C=C/c2cc(OC)cc(=O)o2)cc1,Potency,[1],> 92 µM (inactive)
same,Potency,[2],inactive
same,outcome,[3],inactive
same,max response,[4],19.1%
same,Potency,[5],10 µM (active)
same,max response,[6],9.34% (inactive)
same,max response,[7],11.1% (inactive)
same,max response,[8],-19.9% (inactive)
same,Potency,[9],inactive
NC(=O)C1(N2CCCCC2)CCN(CCCN2c3ccccc3CCc3ccccc32)CC1,Potency,[11],inactive
CN1CCN(c2nc(-c3cccnc3)nc3ccccc23)CC1,Potency,[12],> 11.4 µM (inactive)
same,"activity change, negative = inhibition",[13],5.32% (inactive)
same,Potency,[14],3.16 µM (active)
same,outcome,[10],inactive
same,Potency,[15],inactive
COc1ccccc1CNc1nc(-c2cccc(NS(C)(=O)=O)c2)nc2ccccc12,Potency,[12],> 11.4 µM (inactive)
same,"activity change, negative = inhibition",[13],-13.2% (inactive)
same,Potency,[16],> 46 µM (inactive)
same,Potency,[15],inactive
CN(C)c1ccc(-c2cncnc2NCCc2cnc[nH]2)cc1,"activity change, negative = inhibition",[13],-28.6% (inactive)
same,Potency,[14],1.26 µM (active)
same,outcome,[17],inactive
same,Potency,[16],> 46 µM (inactive)
same,Potency,[18],inactive
same,outcome,[10],inactive
same,Potency,[19],0.0794 µM (active)
same,Potency,[15],inactive
Cc1ccccc1-c1ccc2ncnc(NCCN3CCOCC3)c2c1,"activity change, negative = inhibition",[13],13.8% (inactive)
same,outcome,[17],inactive
same,Potency,[15],inactive
O=C(O)C1=C(CSc2nnnn2CS(=O)(=O)O)CS[C@@H]2[C@@H](NC(=O)[C@H](O)c3ccccc3)C(=O)N12,Potency,[11],11.4 µM (active)
CCc1nc2c(sc3nc4c(cc32)COC(C)(C)C4)c(=O)n1Cc1ccco1,Potency,[11],inactive
CCCCCCCC/C=C/CCCCCCCC(=O)O,Potency,[11],inactive
COc1ccccc1CNc1nc(-c2ccc(C(=O)N(C)C)cc2)nc2ccccc12,Potency,[12],> 11.4 µM (inactive)
same,outcome,[17],inactive
same,Potency,[16],> 46 µM (inactive)
same,Potency,[15],inactive
CCCCCCCCCCCC(=O)O,Potency,[1],> 92 µM (inactive)
same,Potency,[2],inactive
same,outcome,[3],inactive
same,max response,[4],24.4% and 28.8%
same,activation,[5],0.903% (inactive) and 1.44% (inactive)
same,max response,[6],9.6% (inactive) and 16.5% (inactive)
same,max response,[7],8.32% (inactive) and -0.379% (inactive)
same,max response,[8],-8.75% (inactive) and -7.33% (inactive)
same,Potency,[9],inactive
COc1ccc2[nH]cc(CCNc3ncncc3-c3ccccc3C(F)(F)F)c2c1,Potency,[12],> 11.4 µM (inactive)
same,"activity change, negative = inhibition",[13],3.8% (inactive)
same,Potency,[14],10 µM (active)
same,outcome,[17],inactive
same,Potency,[18],inactive
same,Potency,[2],0.251 µM (active)
same,outcome,[10],inactive
same,Potency,[19],0.251 µM (active)
same,Potency,[15],inactive
O=c1cnc2cnc(N3CCOCC3)nc2n1Cc1cccs1,Potency,[12],> 11.4 µM (inactive)
same,"activity change, negative = inhibition",[13],-3.18% (inactive)
same,Potency,[14],2.51 µM (active)
same,Potency,[18],inactive
same,outcome,[10],inactive
same,Potency,[15],inactive
CN(C)Cc1ccccc1-c1ccc2ncnc(N(C)C)c2c1,"activity change, negative = inhibition",[13],-1.59% (inactive)
same,outcome,[17],inactive
same,Potency,[16],> 46 µM (inactive)
same,Potency,[18],inactive
same,outcome,[10],inactive
same,Potency,[15],inactive
O=c1cc(-c2ccc(O)c(O)c2)oc2cc(O[C@@H]3O[C@@H](CO)[C@@H](O)[C@@H](O)[C@H]3O)cc(O)c12,Potency,[14],39.8 µM (active)
same,Potency,[16],> 46 µM (inactive)
same,Potency,[19],inactive
CN(C)C(=O)c1ccc(-c2ccc3ncnc(Nc4ccc(F)cc4)c3c2)cc1,Potency,[12],> 11.4 µM (inactive)
same,Potency,[14],20 µM (active)
same,Potency,[16],> 46 µM (inactive)
same,Potency,[18],inactive
same,outcome,[10],inactive
same,Potency,[15],inactive
